Experimental findings from PubChem BioAssay AID1851 (National Center for Advancing Translational Sciences (NCATS), 2009) are described below.

Hit rate of the full screen: of about 16,000 compounds, about 4,000 (25%) were called active. About 26% were inconclusive and are not listed. The call rests on the fitted dose curve; in most records, active means well fitted curve in the direction sought with a large enough effect; inconclusive means small, poorly fitted or top-dose-only effect, or effect the other way; inactive means no such curve, though single readings can be large or run the other way. Only a sample is shown. Where a structure was tested more than once in an assay, its records may differ in their call.
On the % scale 0 is the no-effect control and ±100 the full control effect.

For this experiment, the target named is Cytochrome P450 2C9 (Homo sapiens) (UniProt P11712). The experiment in a line: Cytochrome panel assay with activity outcomes. The settings on record: recombinant CYP, pro-luciferin dealkylation, luminescence, p450-cyp2c9; series mostly up to 57.1 µM.
Sequence of Cytochrome P450 2C9 (Homo sapiens) (P11712 whole entry, looked up): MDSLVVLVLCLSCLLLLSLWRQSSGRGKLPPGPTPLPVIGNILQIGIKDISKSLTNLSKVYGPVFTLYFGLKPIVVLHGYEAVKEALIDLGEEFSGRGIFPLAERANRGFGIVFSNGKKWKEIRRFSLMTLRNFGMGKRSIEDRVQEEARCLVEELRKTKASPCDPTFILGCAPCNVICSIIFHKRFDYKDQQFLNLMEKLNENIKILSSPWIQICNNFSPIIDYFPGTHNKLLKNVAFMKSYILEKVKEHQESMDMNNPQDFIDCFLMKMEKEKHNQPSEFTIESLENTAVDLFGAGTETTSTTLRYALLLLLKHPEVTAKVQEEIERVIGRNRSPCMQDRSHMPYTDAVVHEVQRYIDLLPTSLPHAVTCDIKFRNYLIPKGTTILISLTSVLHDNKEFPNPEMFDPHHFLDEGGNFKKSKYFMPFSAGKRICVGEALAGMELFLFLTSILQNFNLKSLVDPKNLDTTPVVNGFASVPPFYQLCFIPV
In the case of `O[C@H](CN1CC1)[C@@H](O)CN1CC1`, the activity, negative = inhibition was 4% [at 11.4 µM] (inactive). As for `CN(C)C=C1C(=O)N(C2CCCCC2)C(=O)N(C2CCCCC2)C1=O`, the concentration at half-maximal activity (AC50) was 2.24 µM (active). Take `COc1cc2c(cc1OC)[C@@H]1C(=O)c3ccc4c(c3O[C@@H]1CO2)C=CC(C)(C)O4`: the activity, negative = inhibition entry is “inactive”. On the same count and under the same terms, the entry for `CCCN1CCC[C@H](c2cccc(O)c2)C1` is “inactive”; for `CC(C)NC(=O)N1CCC2(CC1)CCN(C(=O)Oc1ccccc1)CC2` it is “inactive”. For the compound `Ic1ccccc1CN[C@@H]1C2CCN(CC2)[C@H]1C(c1ccccc1)c1ccccc1`, the activity, negative = inhibition result is “inactive”. For the compound `COc1ccc(OC)c([C@H](O)[C@H](C)N)c1`, the activity, negative = inhibition entry is “inactive”. In the case of `Cc1ccc(N(C)C(=O)Oc2cccc3ccc(C)nc23)cc1`, the AC50 is 11.2 µM (active). Still for that read-out and setting: as for `O=C(c1cc(-c2ccccc2)nc2ccccc12)N1CCC2(CC1)OCCO2`, the figure is 28.2 µM (active).

Take `N[C@@]1(C(=O)O)CC[C@H](C(=O)O)C1`: the activity, negative = inhibition result is “inactive”. Take `CCCN1CCc2cccc3c2[C@@H]1Cc1ccc(O)c(O)c1-3`: the activity, negative = inhibition entry is “inactive”. Same read-out and setting: the figure for `O=C(O)C(=O)Cc1ccc2c(c1)OCO2` is 25.4% [at 11.4 µM] (inactive); for `O=[N+]([O-])c1cc([As](=O)(O)O)ccc1O` it is -8.02% [at 25.6 µM] (inactive). On to `NC(N)=NCCC[C@H](N)C(=O)O`, for which the activity, negative = inhibition entry is “inactive”. Still for that read-out and setting: as for `CCN1C[C@@]2(COC)[C@H]3[C@@H](OC)[C@H]4C1[C@@]3([C@H](OC)C[C@@H]2O)[C@H]1C[C@@]2(O)[C@@H](OC(=O)c3ccccc3)[C@@H]1[C@@]4(OC(C)=O)[C@H](O)[C@@H]2OC`, the entry is “inactive”; as for `N=C(N)c1ccc(-c2ccc(-c3ccc(C(=N)N)cc3)o2)cc1`, 19.5% [at 11.4 µM] (inactive); as for `COc1ccc2c(c1)[C@]13CCCC[C@@H]1[C@H](C2)N(C)CC3`, “inactive”. On the same count and under the same terms, the figure for `CN(C)CCC=C1c2ccccc2CCc2ccccc21` is 5.35% [at 25.6 µM] (inactive).

In the case of `S=C(Nc1ccc(Cl)cc1)NC1CC2CCCC(C1)N2C1CCCC1` (stereo unspecified), the activity, negative = inhibition result was “inactive”. With `CN1[C@@H]2CC[C@H]1CC(NC(=O)c1nn(C)c3ccccc13)C2` (stereo partly specified), the activity, negative = inhibition entry was “inactive”.

As for `Cc1ccc(S(=O)ON2CCC(C(=O)O)(c3ccccc3)CC2)cc1` (stereo unspecified), the activity, negative = inhibition was 4.74% [at 11.4 µM] (inactive). As for `COc1ccc(C2SCC(=O)Nc3c2c(C)nn3-c2ccccc2)cc1OC` (stereo unspecified), the AC50 is 10 µM (active). As for `O=C(Oc1ccccc1)N1CCC2(CC1)CN(Cc1ccncc1)C2`, the AC50 was 3.16 µM (active). Still for that read-out and setting: as for `CCCCC1(CCCC)C(=O)NC(=Nc2cccc(C)c2)NC1=O`, the figure is 5.01 µM (active). For `CCNC(=O)[C@@H]1O[C@@H](n2cnc3c(N)ncnc32)[C@@H](O)[C@H]1O`, the activity, negative = inhibition result is “inactive”.

Turning to `NCCCC[C@H](N[C@@H](CCc1ccccc1)C(=O)O)C(=O)N1CCC[C@H]1C(=O)O`, the activity, negative = inhibition result was “inactive”. Regarding `CS(=N)(=O)CC[C@@H](N)C(=O)O` (stereo partly specified), the activity, negative = inhibition entry is “inactive”. In the case of `CC(=O)N1CCC2(CC1)CC(=O)c1cc(OCC(=O)N3CCN(C)CC3)ccc1O2`, the activity, negative = inhibition result was “inactive”.

In the case of `CC(=O)c1ccc2c(c1)N(CCCN(C)C)c1ccccc1S2`, the activity, negative = inhibition is 20.6% [at 25.6 µM] (inactive). On to `N[C@@H]1C=CC=C(C(=O)O)C1`, for which the activity, negative = inhibition entry was “inactive”. Same read-out and setting: the entry for `COc1ccc2c3c1O[C@@H]1C(=O)CC[C@@]4(O)[C@@H](C2)N(CC2CC2)CC[C@]314` is “inactive”. Consider `CCN(CC)C(=O)N[C@@H]1C[C@H]2c3cccc4[nH]cc(c34)C[C@@H]2N(C)C1`, for which the activity, negative = inhibition entry is “inactive”.

Take `C[C@@H]1Cc2cc3c(cc2C(c2ccc(N)cc2)=NN1)OCO3`: the half-maximal activity concentration (AC50) was 25.1 µM (active). As for `CN1CC[C@@]23c4ccccc4N[C@H]1[C@]21CCN(C)[C@@H]3Nc2ccccc21`, the activity, negative = inhibition entry was “inactive”.

For `CC(=O)NCCc1c[nH]c2ccccc12`, the activity, negative = inhibition result is “inactive”. For `N[C@@H](Cn1ccc(=O)n(Cc2ccc(C(=O)O)cc2)c1=O)C(=O)O`, the activity, negative = inhibition result is “inactive”.

As for `Oc1ccc2c3c1O[C@H]1c4oc5ccccc5c4C[C@]4(O)[C@H](C2)N(CC2CC2)CC[C@@]314`, the activity, negative = inhibition result was “inactive”. With `CC(C)CN1CC2(CCN(C(=O)Oc3ccccc3)CC2)C1`, the activity, negative = inhibition result is “inactive”. Turning to `O=C(O)C(O)(c1ccc(-c2ccccc2)cc1)c1ccc(-c2ccccc2)cc1`, the AC50 is 3.16 µM (active). Regarding `CCOC(=O)c1[nH]c(C)c(C(=O)N2CCC3(CC2)OCCO3)c1C`, the AC50 was 20 µM (active).

With `COC(=O)[C@@H]1[C@@H](O)[C@@]2(O)c3c(OC)cc(OC)cc3O[C@@]2(c2ccc(OC)cc2)[C@H]1c1ccccc1`, the activity, negative = inhibition was -21.1% [at 11.4 µM] (inactive). As to `CN(C)CS/C(N)=N/[C@H](O)C(Cl)(Cl)Cl`, the activity, negative = inhibition is -28.6% [at 11.4 µM] (inactive). The same measure, in the same setting: the entry for `CC[C@H](C)C(=O)O[C@@H]1[C@H](O)[C@@H]2[C@H](CN3C[C@@H](C)CC[C@@H]3[C@@]2(C)O)[C@@H]2C[C@@]34O[C@@]5(O)[C@@H](OC(=O)[C@](C)(O)CC)CC[C@@]3(C)[C@H]5[C@H](OC(C)=O)[C@@H](OC(C)=O)[C@H]4[C@]12O` is “inactive”. Turning to `C[C@@H]1O[C@H](O[C@@H]2CC[C@@]3(C=O)[C@H]4CC[C@@]5(C)[C@@H](C6=CC(=O)OC6)CC[C@@]5(O)[C@@H]4CC[C@]3(O)C2)C[C@H](O)[C@@H]1O`, the activity, negative = inhibition is -13.8% [at 25.6 µM] (inactive). For `CN1C(=O)C(=Cc2ccccc2Oc2ccc(Cl)c(F)c2)C(=O)N(C)C1=O`, the concentration at half-maximal activity (AC50) is 6.31 µM (active). Take `CC(=O)N1CC[N+](C)(C)CC1`: the activity, negative = inhibition entry is “inactive”. As to `C=C(C)[C@H]1CN[C@H](C(=O)O)[C@@H]1CC(=O)O`, the activity, negative = inhibition entry is “inactive”.

Consider `O=c1oc(Cl)c(Cl)c2ccccc12`, for which the AC50 is 15.8 µM (active). The same measure, in the same setting: as for `CCCCc1nc2ccccc2c(=O)n1-c1ccccc1[N+](=O)[O-]`, the figure is 11.2 µM (active). With `O=C(O)Cc1ccc([N+](=O)[O-])cc1[N+](=O)[O-]`, the activity, negative = inhibition was 11.5% [at 11.4 µM] (inactive). With `O=C(OC1CCN(CCCl)CC1)C(c1ccccc1)c1ccccc1`, the activity, negative = inhibition result is “inactive”. Take `C[N+]1([O-])[C@@H]2CC(OC(=O)[C@@H](CO)c3ccccc3)C[C@@H]1[C@H]1O[C@H]12` (stereo partly specified): the activity, negative = inhibition result was “inactive”.

Take `CCN1C[C@]2(C)CC[C@H](OC)[C@@]34[C@@H]2[C@H](OC(C)=O)[C@]2(OCO[C@@]25C[C@@H](OC)[C@@H]2C[C@@]3(O)[C@H]5[C@@H]2OC)[C@H]14`: the activity, negative = inhibition was 2.84% [at 25.6 µM] (inactive). On the same count and under the same terms, the entry for `CC1=C2[C@@H]3OC(=O)[C@@H](C)[C@@H]3CC[C@]2(C)C=CC1=O` is “inactive”; for `C[N+]1(C)[C@@H]2CC[C@H]1CC(OC(=O)[C@@H](CO)c1ccccc1)C2` (stereo partly specified) it is “inactive”.

In the case of `CC(C)N(CC[C@@](C(N)=O)(c1ccccc1)c1ccccn1)C(C)C`, the activity, negative = inhibition entry is “inactive”. Still for that read-out and setting: the figure for `O=C(O)[C@H]1[O][Sb][O][C@@H](C(=O)O)C1O` (stereo partly specified) is 14.9% [at 11.4 µM] (inactive); for `C[N+]12CCC(CC1)[C@@H](OC(=O)C(O)(c1ccccc1)c1ccccc1)C2` it is -16.5% [at 25.6 µM] (inactive). For `NS(=O)(=O)C[C-]1C=C[CH]([Sb-]([Cl])([Cl])([Cl])([Cl])[Cl])C=C1.c1ccncc1` (stereo unspecified), the activity, negative = inhibition is 2.33% [at 11.4 µM] (inactive).

In the case of `NCCc1c[nH]c2ccc(C(N)=O)cc12`, the activity, negative = inhibition entry is “inactive”. With `C[C@]12N[C@H](Cc3ccccc31)c1ccccc12`, the activity, negative = inhibition result was “inactive”. `CCOC(=O)c1c(NC(=O)C(c2ccccc2)c2ccccc2)sc2c1C1CCN2CC1`: the AC50 is 1.58 µM (active). Regarding `CCCN1CCC[C@@H]2Cc3[nH]ncc3C[C@H]21`, the activity, negative = inhibition result is “inactive”. As to `Ic1cncc(OC[C@@H]2CCN2)c1`, the half-maximal activity concentration (AC50) was 31.6 µM (active). Take `N=C(N)SCc1ccc(Cl)c2ccccc12` (tested in a mixture with another compound): the AC50 was 3.98 µM (active) and the activity, negative = inhibition is 9.59% [at 11.4 µM] (inactive). With `NC(=O)c1cc(N2CC2)c([N+](=O)[O-])cc1[N+](=O)[O-]`, the activity, negative = inhibition entry was “inactive”. For `O=c1[nH]c(=O)n(CCc2ccc(F)cc2)c(O)c1C=NCCCN1CCOCC1`, the activity, negative = inhibition entry was “inactive”.

In the case of `NC1=Nc2ccccc2Oc2ccccc21`, the activity, negative = inhibition entry was “inactive”. The same measure, in the same setting: as for `CCCCn1c(O)c(C=NCCN2CCCCC2)c(=O)[nH]c1=O`, the entry is “inactive”; as for `O=C1C[C@@H](c2ccc(O)cc2)Oc2cc(O)cc(O)c21`, “inactive”. Regarding `O=C(Nc1cccc(F)c1)N1CC2(CCNCC2)C1`, the activity, negative = inhibition result was “inactive”. For the compound `COc1ccc2c(c1)C13CCCC[C@@H]1C(C2)N(C)CC3` (stereo partly specified), the activity, negative = inhibition entry was “inactive”. As to `c1cc(C2N3CCCN2CC3)ccn1` (stereo unspecified), the activity, negative = inhibition was 9.12% [at 11.4 µM] (inactive).

Take `C=Cn1ccnc1P(=S)(c1nccn1C=C)C1CCCCC1`: the AC50 was 11.2 µM (active).

As for `O[Si@](CCCN1CCCCC1)(c1ccc(F)cc1)C1CCCCC1`, the activity, negative = inhibition result was “inactive”.

With `CCCCn1c(O)c(C(CC)=NCc2ccc(F)cc2)c(=O)[nH]c1=O`, the half-maximal activity concentration (AC50) is 3.55 µM (active).

Consider `CS(=O)(=O)N1CCC2(CC1)CN(Cc1ccncc1)C2`, for which the AC50 was 39.8 µM (active). On to `C[C@]12CC[C@H](O)C[C@@H]1CC[C@H]1[C@H]2CC[C@]2(C)C(=O)CC[C@@H]12`, for which the activity, negative = inhibition result is “inactive”. The same measure, in the same setting: as for `O=C(CCCN1CCC2(CC1)C(=O)N(Cc1cccc(F)c1)CN2c1ccccc1)c1ccc(F)cc1`, the entry is “inactive”; as for `N[C@@H](Cn1oc(=O)[nH]c1=O)C(=O)O`, “inactive”. Still for that read-out and setting: as for `c1csc(CN2CC[C@@]3(CCCNC3)C2)n1`, the entry is “inactive”. Same read-out and setting: as for `c1ccc2nc(N3CCNCC3)ccc2c1`, the entry is “inactive”. As for `N[C@H](Cc1ccc(N(CCCl)CCCl)cc1)C(=O)O`, the activity, negative = inhibition result was “inactive”. `CCNC(=S)NC1CC2CCCC(C1)N2Cc1ccco1` (stereo unspecified): the activity, negative = inhibition result was “inactive”. As to `N[C@H](CCCCCP(=O)(O)O)C(=O)O`, the activity, negative = inhibition result is “inactive”. In the case of `O=C(O)[C@H]1C[C@@H]1[C@H](NP(=O)(c1ccccc1)c1ccccc1)c1ccccc1`, the activity, negative = inhibition entry was “inactive”. As for `NC[C@@H](O)CSP(=O)(O)O`, the activity, negative = inhibition was 10.5% [at 11.4 µM] (inactive). `CC[C@H]1CN2CCc3cc(OC)c(OC)cc3[C@H]2C[C@@H]1C[C@H]1NCCc2c1[nH]c1ccc(O)cc21`: the activity, negative = inhibition is 5.99% [at 11.4 µM] (inactive). As to `CC[C@H](Oc1ccc(Cl)cc1)C(=O)OC1C[C@H]2CC[C@@H](C1)N2C` (stereo partly specified), the AC50 is 0.1 µM (active). As for `O=C1C=C2C=C[C@H]3C[C@@]2(O1)[C@H]1CCCCN31`, the activity, negative = inhibition was -3.6% [at 25.6 µM] (inactive).
